Compound activity: PubChem BioAssay, several laboratories
INS promoter inh – TRM-6 insulin promoter activity inhibition; TRM-6 cells (human fetal islet line), insulin promoter-eGFP reporter, imaging; reporter expression induced with tamoxifen; actives 0.9% (n = 130,000); inhibition, % at 2 µM; AID 1273;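 active means inhibition above the mean plus 3 SD, with well images judged a real hit on visual review, cut at about 60% in these data, passing the limit was not always enough; inconclusive means inhibition over the cutoff but images rejected on review; inactive means inhibition not above the cutoff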
WT yeast gro inh – growth inhibition of WT yeast, mitochondrial fusion screen | mitochondrial fusion phenotypic screen, WT strain | inhibition, % at 10 µM | actives 2.1% (n = 190,000) | AID 1362; in the data active means inhibition above about 58%; tested in S. cerevisiae
Autophagy mod – alters autophagy in cells; MEF GFP-LC3 puncta imaging; test concentration mostly 10 µM; actives 0.98% (n = 190,000); calls only at 10 µM (by protocol);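 active means percentage of spot-positive cells more than 3 SD above its plate mean, without a fluorescence outlier flag or 80% toxicity; inconclusive means no clear call, values can overlap the other calls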;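 further: spot-positive cell cutoff set from DMSO-treated cells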
Ins promoter up – MIN6 insulin promoter up-regulation; AID 1625; z-score at 5 µM; MIN6 insulin promoter-GFP reporter, high-content imaging; stronger effect = higher value; actives 0.3% (n = 190,000);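 active means z-score above 3 at 5 µM with at least 500 cells counted in the well; inconclusive means wells under 500 cells, flagged as cytotoxic or low count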
L major viab – inhibitors of Leishmania major promastigote growth. AID 1063. inhibition, % at 10 µM. Leishmania major promastigotes, resazurin fluorescence viability. actives 9% (n = 200,000); in the data active means inhibition above about 50%;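 further: promastigotes grown with compound for 44 hours at 28 °C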
Starred values were filed as active, the others as inactive; i = inactive; ? = inconclusive; . = no result shown; + = active, no number. Compounds with a hit are over-represented: about 11% of the library has one in this group of screens.

SMILES | INS promoter inh | WT yeast gro inh | Autophagy mod | Ins promoter up | L major viab
CCOc1c(Cl)cc(CNCC(C)C)cc1Cl | -13 | 16 | i | . | 68*
O=C(NC1CCN(Cc2ccccc2)CC1)C1COc2ccccc2O1 (stereo not given) | . | 17 | i | -1.4 | 92*
CCn1c(SC(=O)NC2CCCCC2)nnc1-c1cccs1 | . | 18 | i | 0.11 | -2
Cc1ccc(-c2nc3ccccc3nc2NN)cc1 | . | . | . | -0.55 | .
O=C(CN(c1ccccc1)S(=O)(=O)c1ccccc1)N1CCN(Cc2ccc3c(c2)OCO3)CC1 | 17 | 23 | i | . | 72*
Cc1cc(Cl)ccc1NC(=S)NCc1cccs1 | -62 | 12 | i | 0.02 | 77*
O=C(NCc1ccccn1)c1ccc(Cn2c(=S)[nH]c3ccc(Br)cc3c2=O)cc1 | . | -3 | i | . | 9
Cc1cc(C)nc(Nc2ncc(O)n2-c2ccccc2)n1 | 23 | 64* | i | . | -2
CC1CCCC(NC(=O)C2CCN(S(=O)(=O)N3CCCCCC3)CC2)C1C (stereo not given) | -33 | 1 | i | 0.25 | 10
Brc1cc2c(cc1/C=N/Nc1nc(N3CCCC3)nc(N3CCOCC3)n1)OCO2 | 24 | 16 | i | . | 7
CCN1CCCC1CNCc1cccc(OC)c1OCc1ccc(F)cc1 (stereo not given) | -167 | -3 | i | -0.35 | 63*
COc1cccc(CNC(=O)CCC2CCCN(C(=O)C3=CC(=O)CC(C)(C)O3)C2)c1 (stereo not given) | . | 8 | i | 0.83 | -2
COc1cccc(/C=N/n2nnnc2N)c1 | . | . | . | -0.49 | .
COc1cc(CNCCN2CCOCC2)ccc1OCc1cccc(Cl)c1 | . | -4 | i | . | 95*
Cn1c(SCc2ccccn2)nnc1-c1ccccc1 | . | -4 | i | 0.11 | -7
Cc1cccc(NC(=O)c2ccc(CN3CCN(Cc4ccccc4)CC3)cc2)c1 | . | 8 | i | -0.3 | 100*
Cn1c(N)c(C(=O)/C=C/c2ccccc2)c(=O)[nH]c1=O | . | . | . | -0.15 | .
CC1(c2ccccc2)CC(C)(C)N(C(=O)C2CCCO2)c2ccccc21 (stereo not given) | -13 | 42 | i | 0.79 | 87*
CNc1ccc(/C=C/C(=O)c2cccc3ccccc23)cc1[N+](=O)[O-] | 33 | 18 | i | -1.4 | 99*
COc1cc(CC(=O)OCC(=O)c2ccc3c(c2)OCCO3)cc(OC)c1OC | -154 | -34 | + | ? | -2
Cc1ccc(CNc2nc(-c3cccs3)nc3ccccc23)cc1 | . | 76* | i | -0.71 | 76*
CC(NC(=O)Cc1cccs1)C(c1cccs1)N1CCN(c2ccccc2F)CC1 (stereo not given) | . | 33 | i | -0.92 | 41
CCCCN(C)CCNC(=O)c1ccc(Cn2c(=S)[nH]c3ccc(Br)cc3c2=O)cc1 | -25 | 6 | i | . | 90*
Cc1ccccc1Nc1c(-c2ccncc2)nc2ccc(Cl)cn12 | . | 23 | i | 0.73 | 75*
COCCn1nnnc1C(C(C)C)N(Cc1ccccc1)Cc1cc2cc(OC)ccc2[nH]c1=O (stereo not given) | . | 26 | i | 1.5 | 13
SMILES | INS promoter inh | WT yeast gro inh | Autophagy mod | Ins promoter up | L major viab
CCOc1ccc(OCCOCCNCCOC)cc1 | 12 | -1 | i | -0.07 | 70*
O=C(c1ccc(Cl)cc1[N+](=O)[O-])N1CCOCC1 | 50 | 20 | i | . | 30
O=C(NCCCN1CCCC1)c1ccc2c(c1)N(Cc1ccccc1)CCS2 | . | . | . | 0.51 | .
COc1ccc(O[C@H]2C=C[C@@H](c3ccccc3)O[C@@H]2COC(=O)CCC(C)=NO[C@@H]2O[C@H](COC(C)=O)[C@@H](OC(C)=O)[C@H](OC(C)=O)[C@H]2OC(C)=O)cc1 | -5 | -3 | i | 0.22 | -3
Cc1ccc(C(N)=Nc2ccccc2)cc1 | . | . | . | 0.58 | .
COc1ccc2[nH]c(C)c(CCNC(=S)Nc3ccc(C)cc3)c2c1 | -14 | 3 | i | -0.8 | 92*
CC1(C)Cc2c(ccc3ccccc23)/C(=C/C#N)N1 | 23 | 22 | i | 0.71 | -3
CC(C)(CSc1ncccn1)NS(=O)(=O)c1ccccc1 | 14 | 6 | i | 0.83 | -1
COc1ccc(CNCCc2ccc(Cl)cc2)cc1OCc1ccccc1 | . | 82* | + | . | 96*
Cc1cccc(N(CC(=O)NCc2ccco2)C(=O)CCC(=O)Nc2ccccn2)c1 | 12 | -5 | i | -0.8 | 16
CCc1ccc(NC(=O)C(C)OC(=O)c2cccc(S(=O)(=O)N3CCc4ccccc4C3)c2)cc1 (stereo not given) | . | 0 | i | 0.56 | 89*
CCN(CC)C(=O)C1CCCN(Cc2nc(-c3cccs3)no2)C1 (stereo not given) | . | -2 | i | -0.59 | 0
COC(=O)c1cc(NC(=O)c2cccc(Cl)c2)c(=O)oc1/C=C/Nc1cc(C)cc(C)c1 | i | 0 | + | 15* | 1
c1ccc(CCn2nnnc2C(c2cccnc2)N2CCN(c3ccccc3)CC2)cc1 (stereo not given) | . | -65 | i | . | 97*
Cc1ccc(-c2cc(N)n(-c3ccccc3)n2)cc1 | 19 | -1 | i | 5.3* | 7
COc1ccc(C(c2nnnn2C2CCCC2)N2CCN(c3ccccc3)CC2)cc1 (stereo not given) | -56 | 29 | i | -1.1 | 63*
CSc1nc(NCCCO)c2c3c(sc2n1)CN(C)CC3 | . | . | . | -0.34 | .
CC(C)(C)CC(C)(C)NC(=S)NC1CCN(Cc2ccccc2)CC1 | . | 15 | i | -0.5 | 89*
Cc1ccc(S(=O)(=O)CC(=O)c2ccc3c(c2)OCCO3)cc1 | . | . | . | -0.2 | .
COc1ccc(S(=O)(=O)N(C)C)cc1NS(=O)(=O)c1ccc(F)c(F)c1F | -33 | -9 | i | 0.91 | -1
COCCCn1c(=NC(=O)c2ccncc2)c(C#N)cc2c(=O)n3cccc(C)c3nc21 | . | 11 | i | -0.15 | 20
CCS(=O)(=O)CCSc1nc2ccccc2o1 | -185 | -5 | i | -0.01 | -2
O=C(CSc1nc2c(sc3ccccc32)c(=O)n1CCCN1CCCC1)NCc1ccccc1 | . | 0 | i | . | 99*
Cc1ccc(NC(=O)CN(C)C(=O)COc2c(Cl)cc(Cl)c3ccc(C)nc23)cc1 | . | 7 | i | 0.4 | 2
CCCNC(=O)c1cccc(Cn2nc(C)c(Br)c2C)c1 | . | -5 | . | -0.24 | 6
SMILES | INS promoter inh | WT yeast gro inh | Autophagy mod | Ins promoter up | L major viab
CC(C)NC(=O)C1(O)c2ccccc2NC(=O)N1c1ccc(Cl)c(Cl)c1 (stereo not given) | . | 12 | i | -0.48 | -3
CNC(=O)c1nnsc1S(=O)c1ccc(Cl)cc1 (stereo not given) | -155 | 59 | i | 1.4 | 100*
COc1cc(CNCc2c[nH]c3ccccc23)cc(OC)c1 | -78 | -1 | i | -0.22 | 42
Brc1ccc(C2=CC(c3cccs3)n3ncnc3N2)cc1 (stereo not given) | -11 | 68* | i | -0.33 | 7
CC(C)NC(=O)NC(=O)CSc1nnc(COc2ccccc2F)n1C(C)C1CC2CCC1C2 (stereo not given) | -34 | 12 | i | -0.98 | 51*
COc1ccccc1CNC(=O)c1ccc(-c2ccccc2C(F)(F)F)o1 | -25 | 64* | i | -0.38 | 0
